RGS4 inh – Inhibitors of Regulator of G Protein Signaling (RGS) 4: qHTS. Regulator of G-protein signaling 4 (Homo sapiens), P49798. Transcreener GDP fluorescence polarization, RGS4-accelerated GTP hydrolysis. Potency, µM (series often up to 114 µM), hits mostly inhibitors. 390,000 tested, 0.039% active. AID 504845, 2011; note: nearly all actives have a fitted effect of over 75% in size
Target sequence (P49798 whole entry, looked up): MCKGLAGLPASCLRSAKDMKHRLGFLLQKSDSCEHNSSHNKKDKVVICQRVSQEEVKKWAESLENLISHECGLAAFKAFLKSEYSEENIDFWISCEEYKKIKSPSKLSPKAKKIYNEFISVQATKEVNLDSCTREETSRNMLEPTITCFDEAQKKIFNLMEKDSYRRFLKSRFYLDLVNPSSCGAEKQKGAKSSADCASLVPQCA
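MLSMR compounds (23 nl, pin-transferred) preincubated 10 min at room temperature with a 500nM (2x) first reagent, then RGS4 at 900nM (2x) plus Transcreener GDP mix added; fluorescence polarization (620/688 nm) read before and after 90 min at 30 °C.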
MCF10A rerep – A quantitative high throughput screen for small molecules that induce DNA re-replication in MCF 10a normal breast cells. MCF 10A DNA re-replication, Hoechst nuclear intensity, 48 h. Potency, µM (titrated, usually from 46.1 µM), hits mostly activators. 350,000 tested, 2.9% active. AID 624296, 2012; note: nearly all actives have a fitted effect of over 50% in size
PTAP TSG101 blk – qHTS Assay for Iinhibitors of HIV-1 Budding by Blocking the Interaction of PTAP/TSG101; 340,000 tested, under 10 active; Fluorescence polarization, FITC-PTAP peptide / Tsg101 binding; Tumor susceptibility gene 101 protein (Homo sapiens), Q99816; Potency, µM (series often up to 115 µM), actives largely listed as inhibitors; active = well fitted inhibition curve with a large enough effect in the main read-out, with a control signal flat, not every such curve was filed as active; inconclusive = small, poorly fitted or top-dose-only effect, or effect the other way, or a change in a side signal; inactive = no such curve, though single readings can be large or run the other way
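Steps: Tsg101 binding domain dispensed (10 uM final), compounds pinned in DMSO, FITC-labeled PTAP-motif peptide added (50 nM final); after 20 min binding at room temperature, polarization measured.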
KB-V1 cytotox – qHTS assay for MDR1-selective chemotherapeutics: Primary screen using the drug-selected MDR subline cells KB-V1; KB-V1 MDR cells viability, CellTiter-Glo, 72 h; 400,000 tested, 3.4% active; Potency, µM (highest dose often 46.1 µM), most hits filed as cytotoxic; AID 1347076, 2019; note: nearly all actives have a fitted effect of over 60% in size
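KB-V1, DMEM (no phenol red) + 10% FBS; cpd pin-transferred, titration series; 72 h, 37 degrees C; CellTiter-Glo, luminescence. Data normalized, curve-fit.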
SW480 rereplic – A quantitative high throughput screen for small molecules that induce DNA re-replication in SW480 colon adenocarcinoma cells. SW480 DNA re-replication, Hoechst DNA content imaging, 48 h. Potency, µM (series often up to 46.1 µM), most hits filed as activators. 340,000 tested, 1.8% active. AID 624297, 2012; note: nearly all actives have a fitted effect of over 55% in size
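DNA re-replication was detected as more nuclei of elevated Hoechst intensity after 48 hr exposure to compound (23 nL pinned per well of 250 cells).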
KB-3-1 tox – qHTS assay for MDR1-selective chemotherapeutics: Primary screen using the parental adenocarcinoma cell KB-3-1. KB-3-1 viability, CellTiter-Glo ATP luminescence, 72 h. 400,000 tested, 1.4% active. Potency, µM (titrated, usually from 46.1 µM), actives largely listed as cytotoxic. AID 1347075, 2019; note: nearly all actives have a fitted effect of over 60% in size
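Viability of parental KB-3-1 cells, measured by CellTiter-Glo luminescence, followed a 72 h incubation at 37 °C with pinned compounds in phenol-red-free DMEM containing 10% FBS.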
Numbers stand for hits; . = inactive; ? = inconclusive; / = no result given; [ ] = dose if it differs, or a comment. Shown are actives, neighbours in structure and some others; about 6.6% of the full set was active somewhere. Unless noted, calls come from the whole dose curve; as a rule, active = well fitted curve in the direction sought with a large enough effect; inconclusive = small, poorly fitted or top-dose-only effect, or another doubt; inactive = no such curve, though single readings can be large; an effect the other way counts as inactive or inconclusive.

SMILES | RGS4 inh | MCF10A rerep | PTAP TSG101 blk | KB-V1 cytotox | SW480 rereplic | KB-3-1 tox
COc1ccc(Cl)c2sc(N(CCN(C)C)C(=O)CCS(=O)(=O)c3ccc(C)cc3)nc12 | . | ? | . | . | . | .
O=C(c1ccc(S(=O)(=O)Nc2cccc(C(F)(F)F)c2)cc1)N1CCN(c2ccccc2O)CC1 | . | ? | . | 21µM | . | ?
Cc1ccc(-c2nc3c(c(=O)[nH]c(=O)n3Cc3ccccc3)n2Cc2ccccc2)o1 | ? | ? | . | ? | ? | .
CCCCOc1cccc(C(=O)Nc2ccc(NC(=O)c3cccs3)cc2)c1 | . | 7.3µM | . | . | 6.5µM | .
COC(=O)C1=C(CS(=O)(=O)c2ccc(C)cc2C)NC(=O)NC1c1ccc(C)cc1 (configuration not stated) | . | / | / | . | / | .
CC(=O)N1CCN(c2nc(-c3ccco3)c3c(c2C#N)CC(C)(C)SC3)CC1 | .[11.4 µM] | ? | . | . | . | .
O=C1NC(=O)/C(=C/c2cccc3ccccc23)S1 | . | . | . | . | . | .
Cc1cc(=O)cc2oc3cc(N)c(-c4c(C)cc(O)cc4O)c(C)c3nc1-2 | . | / | / | / | / | /
Cc1ccc(-c2cc(C(=O)O)c3cc(Br)ccc3n2)o1 | ? | ? | . | ? | . | .
COc1cccc(N(CC(=O)N2CCCCCC2)S(C)(=O)=O)c1 | . | 0.82µM | . | . | . | .
Cn1cnc([N+](=O)[O-])c1S(=O)(=O)c1cccc(Cl)c1 | . | 3.7µM | . | ? | 5.8µM | ?
C=C1C=C(C(F)F)n2ncc(C(=O)NCc3ccc(Cl)cc3)c2N1 | / | / | / | . | / | .
COC(=O)c1ccc(OCC2c3cc(OC)c(OC)cc3CCN2C(=O)Cc2ccc(OC)cc2)cc1 (configuration not stated) | . | / | / | ? | / | .
COc1ccc(Cl)cc1NC(=O)CSc1nc2sccc2c(=O)[nH]1 | . | 20.6µM | . | . | . | .
Cc1nc2ccc(NS(=O)(=O)c3ccc(Br)cc3)cc2s1 | . | . | . | . | . | 23µM
Cc1ccc2nc(/C(C#N)=C/c3ccc(O)c(O)c3)[nH]c2c1 | . | ? | . | . | 23µM | ?
Cc1cc(NC(=O)NC2(C(F)(F)F)Oc3ccc(Cl)cc3O2)no1 (configuration not stated) | . | . | . | 18µM | . | ?
Cc1ccc2[nH]c(-c3ccccc3)cc(=O)c2c1 | . | ? | . | ? | ? | 0.29µM
Cc1cccc(N2CCN(C(=O)C3CCC(CNS(=O)(=O)c4ccc(Br)s4)CC3)CC2)c1C (configuration not stated) | . | / | / | . | / | .
Cc1ccc(S(=O)(=O)N(C)C)cc1NC(=O)CSc1nc2ccccc2[nH]1 | . | ? | . | 15µM | . | .
CCOC(=O)N1CCc2c(sc3c2c(=O)n(CCc2ccccc2)c(=O)n3CC(=O)Nc2ccc(C)cc2)C1 | . | / | / | / | / | /
O=S(=O)(/C(=C\c1ccc(C(F)(F)F)cc1)c1nc2ccccc2[nH]1)c1ccccc1 | ? | ? | . | ? | 2.3µM | 2.6µM
c1coc(Cn2c(SCc3nc4ccccc4[nH]3)nnc2-c2cnccn2)c1 | . | . | . | ? | . | .
Cc1cc(C)cc(C(=O)N2CC(=O)Nc3ccccc32)c1 | . | ? | . | 3.3µM | 0.73µM | ?
CCOC(=O)c1c(C)[nH]c(C)c1S(=O)(=O)N(C)CC(=O)N1CCN(c2cccc(Cl)c2)CC1 | . | / | / | ? | / | .
Cc1ccccc1C(=O)Nc1cccc(C(=O)OCc2cc(=O)n3c(C)csc3n2)c1 | . | / | / | / | / | /
CCCSc1ncc(Cl)c(C(=O)Nc2ccc(S(=O)(=O)N3CCCCC3C)cc2)n1 (configuration not stated) | . | / | / | / | / | /
COc1c(Cl)cc(Cl)cc1C(=O)Nc1ccc(CN2CCCCC2)cc1 | . | 12µM | . | . | . | .
